PubChem BioAssay (EPA / NIEHS)
Results filed as inconclusive are left out. A structure can be active in one record and inactive in another. The source made the active and inactive calls. How the source made its calls: active means hit-call score of the fitted dose curve at least 0.9, where 1 is the maximum; inconclusive means response in the unintended direction; inactive means score below 0.9.

assay: TOX21_p53_BLA_p5_viability: Viability Assessment in the Tox21 HCT-116 p53 Agonism Beta-lactamase Assay, Phase 5 (AID 2283600)
Description: TOX21_p53_BLA_p5 is a cell-based, single-readout assay that uses HCT116, a human intestinal cell line, […] in a 1536-well plate.TOX21_p53_BLA_p5_viability is an assay readout measuring cellular ATP content and detected with CellTiter-Glo Luciferase-coupled ATP quantitation.TOX21_p53_BLA_p5_viability used a type of viability reporter where loss-of-signal activity can be used to understand changes in the cell viability. Furthermore, this assay endpoint can be referred to as a secondary readout, because this assay has produced multiple assay endpoints where this one serves a viability function. To generalize the intended target to other relatable targets, this assay endpoint is annotated to the cell cycle intended target family, where the subfamily is cytotoxicity.
Thawing Method: Place 14 mL of pre-warmed thaw medium into a 15 mL of conical tub. Remove the vial of cells to be thawed from liquid nitrogen and thaw rapidly by placing at 37C in a water bath with gentle agitation for 1-2 minutes. Decontaminate the vial by wiping with 70% ethanol before opening in a biological safety cabinet. Transfer the vial contents drop-wise into 14 mL of thaw medium in a sterile 15-mL conical tub. Centrifuge cells at 900 rpm for 4 minutes and resuspend in thaw medium. Transfer contents to the T75 tissue culture flask containing Thaw Medium and place flask in a humidified 37C/5% CO2 incubator. Switch to growth medium at first passage.Propagation Method: Aspirate medium, rinse once in DPBS, add 0.25% Trypsin/EDTA and swirl to coat the cell evenly. Add an equal volume of Growth Medium to inactivate Trypsin after 2-3 minutes incubation at 37C. Centrifuge cells at 900 rpm for 4 minutes and resuspend in growth medium. Cell should be passage or fed at least twice a week.Assay Protocol: Harvest cells from culture in growth medium and resuspend in assay medium. 2.2 Dispense 4000 cells/5 uL/well into 1536-well black/clear bottom plates using a Multidrop dispenser. After the cells were incubated at 37C for 5 hours, 23 nL of compounds dissolved in DMSO were transferred to the assay plate by a PinTool resulting in a 217-fold dilution. Incubate the plates for 16 hours at 37C, 5% CO2. Add 1 uL of 6X LiveBLAzer FRET B/G (CCF4-AM) Substrate Mixture to each well using a BioRAPTR dispenser and incubate the plates at room temperature for 2 hours. Measure fluorescence intensity at 460 and 530 nm emission and 405 nm excitation by an Envision detector. Data is expressed as the ratio of 460nm/530nm emissions. Add 4 uL of Cell-titer Glo to each well using BioRAPTR and incubate the plates at room temperature for […]. For cell viability readout that measures cytotoxicity, 4 ul/well of CellTiter-Glo reagent was added into the assay plates using a Flying Reagent Dispenser. After 30 min incubation at room temperature, the luminescence intensity in the plates was measured using a ViewLux plate reader.

| SMILES | outcome | AC50 |
| --- | --- | --- |
| CC(=O)[C@H]1CC[C@H]2[C@@H]3CCC4=CC(=O)CC[C@]4(C)[C@H]3CC[C@]12C | inactive |  |
| CC(C)CCCCCCc1ccc(O)cc1 | inactive | 37.2 µM (active) |
| CCNc1nc(N)nc(Cl)n1 | inactive |  |
| Oc1ccc(C(c2ccc(O)cc2)C(Cl)(Cl)Cl)cc1 | inactive | 66.7 µM (active) |
| O=C(O)C1(C(=O)Nc2ccc(Cl)cc2Cl)CC1 | inactive |  |
| O=C(O)c1ccccc1 | inactive |  |
| CCCCOC(=O)C(C)Oc1ccc(Oc2ccc(C(F)(F)F)cn2)cc1 (configuration not stated) | inactive |  |
| CCCCCCC(C)OC(=O)COc1nc(F)c(Cl)c(N)c1Cl (configuration not stated) | inactive |  |
| Cc1nn(C)c(Oc2ccccc2)c1C=NOCc1ccc(C(=O)OC(C)(C)C)cc1 | inactive |  |
| CCCOC(=O)NCCCN(C)C | inactive |  |
| CCCN(CCC)c1c([N+](=O)[O-])cc(C(F)(F)F)c(N)c1[N+](=O)[O-] |  | 21.4 µM (active) |
| CCCCOC(=O)[C@@H](C)Oc1ccc(Oc2ccc(C(F)(F)F)cn2)cc1 | inactive |  |
| CC1(C)C(C=C(Cl)Cl)C1C(=O)OCc1cccc(Oc2ccccc2)c1 (configuration not stated) | inactive |  |
| C#CCOC(=O)[C@@H](C)Oc1ccc(Oc2ncc(Cl)cc2F)cc1 | inactive |  |
| COC(=O)c1ccccc1C(=O)O | inactive |  |
| O=C(Nc1ccc([N+](=O)[O-])cc1Cl)c1cc(Cl)ccc1O | inactive | 0.174 µM (active) |
| CCC(C)OC(=O)N1CCCCC1CCO (configuration not stated) | inactive |  |

| SMILES | outcome | AC50 |
| --- | --- | --- |
| c1ccc(Nc2ccccc2)cc1 | inactive |  |
| CCOC(=O)NCCOc1ccc(Oc2ccccc2)cc1 | inactive |  |
| C#C[C@]1(O)CC[C@H]2[C@@H]3CCC4=CC(=O)CC[C@@H]4[C@H]3CC[C@@]21CC | inactive |  |
| COC(=O)CSc1cc(N=c2sc(=O)n3n2CCCC3)c(F)cc1Cl | inactive |  |
| CCOC(=O)C(C)Oc1ccc(Oc2nc3ccc(Cl)cc3o2)cc1 (configuration not stated) | inactive |  |
| CCN(Cc1c(F)cccc1Cl)c1c([N+](=O)[O-])cc(C(F)(F)F)cc1[N+](=O)[O-] | inactive |  |
| COCCO | inactive |  |
| CCCCC(CC)CN1C(=O)C2C3C=CC(C3)C2C1=O (configuration not stated) | inactive |  |
| CC(C)(c1ccc(O)cc1)c1ccc(O)cc1 | inactive |  |
| CN(C)C(=O)Nc1ccc(Cl)c(Cl)c1 | inactive |  |
| CC(=O)S[C@@H]1CC2=CC(=O)CC[C@]2(C)[C@H]2CC[C@@]3(C)[C@@H](CC[C@@]34CCC(=O)O4)[C@H]12 | inactive |  |
| CC(C)(C)[C@@H](O)[C@@H](Cc1ccc(Cl)cc1)n1cncn1 | inactive |  |
| C[C@]12CC[C@@H]3c4ccc(O)cc4C[C@@H](CCCCCCCCCS(=O)CCCC(F)(F)C(F)(F)F)[C@H]3[C@@H]1CC[C@@H]2O (some centres not stated) | inactive |  |
| CCCCC(CC)COC(=O)c1ccccc1C(=O)O (configuration not stated) | inactive |  |
| COC(=O)c1ccc(I)cc1S(=O)(=O)NC(=O)Nc1nc(C)nc(OC)n1 | inactive |  |
| CCCN(CCC)C(=O)SCC | inactive |  |
| N[C@@H](Cc1cc(I)c(Oc2ccc(O)c(I)c2)c(I)c1)C(=O)O | inactive |  |
